This experiment has as its target AMP-activated protein kinase, AMPK (Homo sapiens) (UniProt P54646+O43741+P54619+Q9UGJ0+Q9Y478+Q13131+Q9UGI9). Kind of experiment: AMP-dependent Kinase enzyme assay. An in vitro enzyme assay that detects ADP turnover that is directly proportional to AMPK activity. This uses naive AMPK that is activated during the assay with MK-8722. Format: functional. Details: scale not given: direction of the effect not stated beside the values. Particulars: 30 µM.
With `CC(C)c1cc(C2CCN(C(=O)Cn3cnc4ccccc43)CC2)[nH]n1`, the Percent Effect was determined as 10.5%.
With `COCCNc1ncnc2c1CCN(C(=O)CC1CCC(=O)N1)CC2` (centres undefined) the figure was 15.1%; with `O=C(CCCN1CCCCC1)N[C@H](C(=O)O)c1cccc(F)c1F`, 6.38%; with `COCCc1noc(CN2CCN(c3ccc(OC)cc3)C(=O)C2C)n1` (centres undefined), 4.12%.
Take `CCOc1ccc(Cl)cc1CCNC(=O)c1ccc(=O)n(C)c1`: the Percent Effect was 7.18%.
Consider `Fc1ccccc1CN1CCC[C@H](Cn2nnc(-c3cccs3)n2)C1`, for which the Percent Effect is 4.46%.
On to `COc1ccc(CN(C)[C@@H]2COC[C@H]2c2ccc(F)cc2)c(OC)c1`, for which the Percent Effect is 10.5%.
With `OCCN1CCN(Cc2coc(-c3ccccc3Cl)n2)CC1` the figure was -12.1%.
As for `O=C(NC1CCN(C2CC2)CC1)c1cn(-c2ccc(Cl)cc2)nn1`, the Percent Effect is 0.108%.
For `CN1CCc2nc(C3CCCN(S(=O)(=O)c4ccccc4)C3)ncc2C1` (centres undefined) the value was 6.25%; for `Clc1snnc1CN(Cc1cccs1)C1CC1`, 3.68%.
For `COCCOc1ccc(F)cc1NCc1nc2ccccc2n1C` the value was 8.68%; for `O=C(NC1CCN(C2CC2)C1)c1cn(-c2ccc(F)cc2)nn1` (centres undefined), -3.53%; for `CS(=O)(=O)NC(=O)c1ccn(-c2ccccc2Cl)n1`, 9.09%.
With `CCOc1ccccc1C(C(=O)O)N(C)Cc1cc(C)[nH]n1` (centres undefined) the figure was 5.49%; with `Cc1nc2cc(-c3nccn3C)nn2c(N2CCC(O)CC2)c1C`, 20.2%; with `CC1(C)CC1(C(=O)N1CC(c2cccnc2)C1)c1ccc(F)cc1` (centres undefined), 3.87%.
Regarding `N#Cc1c(C2CC2)cc(-c2ccc(F)c(F)c2)nc1N`, the Percent Effect amounted to 10.4%.
For `CC(NC(=O)NCc1cccnc1N(C)C)c1cccs1` (centres undefined) the value was -8.61%.
Turning to `COc1cccc(CN(C)Cc2nc3cc(C)ccc3[nH]2)c1O`, the Percent Effect turned out to be 5.48%.
For `CC(C)C(CCO)NC(=O)Nc1ccc(-c2csnn2)cc1` (centres undefined) the value was 13.2%; for `CCn1ncnc1C(C)Nc1cc(C2CC2)ncn1` (centres undefined), 3.16%; for `COc1ncc(NCc2cccc(C#N)c2)cc1C(N)=O`, 8.6%.
With `CC(C)(C)NC(=O)CN1CCCNCC1` the figure was -0.0888%; with `Cc1noc(CCCC(=O)N2CSCC2C(=O)NCC2CC2)n1` (centres undefined), -0.369%; with `O=S(=O)(NC1CCCOC1)c1ccc(C(F)(F)F)nc1` (centres undefined), 7.35%.
With `CCCn1cc(CN2CCOCC2c2[nH]ncc2C)cn1` (centres undefined) the figure was 14.3%; with `CCn1cc(NC(=O)NCCN2CCCc3ccccc32)cn1`, 7.2%.
As to `CC1COCCN1C(=O)Cc1cc(Cl)c2c(c1)OCCCO2` (centres undefined), the Percent Effect was found to be 7.18%.
In the case of `CC(C)c1nc(CN(C)C(=O)[C@H](N)Cc2ccc(Cl)cc2)cs1`, the Percent Effect was found to be 2.32%.
Consider `CSc1ccc(CNC2CCCc3c2cnn3C)cc1` (centres undefined), for which the Percent Effect stood at 7.44%.
As to `N#CC1CCN(C(=O)CN2CC(c3ccccc3)CC2=O)CC1` (centres undefined), the Percent Effect turned out to be 5.49%.
With `COCCN1C(=O)[C@H]2CC[C@@H]1CN(S(=O)(=O)c1cccc(Cl)c1)C2` the figure was 27.4%; with `CSCCC(NC(N)=O)C(=O)NCc1cnn(-c2ccccc2)c1` (centres undefined), -5.05%.
With `Cc1nnc(CN(C)CC(=O)N2CCCN(C3CCCC3)CC2)n1C` the figure was -11.4%; with `Cc1nccn1CCCN1CCCC(c2ccccc2)C1` (centres undefined), -4.4%; with `CCCn1ccnc1-c1cccc(NC(=O)C2CCCOC2)c1` (centres undefined), -0.71%.
With `OCCC1(NCc2ccc(-n3cccn3)cc2)CCOCC1` the figure was -4.22%.
For the compound `CC(C)(O)CCc1cccc(C(=O)NCc2cnn3cccnc23)c1`, the Percent Effect is -0.643%.
